Laboratory results reported in PubChem BioAssay AID540303 (National Center for Advancing Translational Sciences (NCATS), 2011).
Out of some 330,000 compounds screened, about 1,000 (0.3%) were called active. About 3% were inconclusive and are not listed. Calls follow the shape of the dose curve; as a rule, active = well fitted inhibition curve with a large enough effect; inconclusive = small, poorly fitted or top-dose-only effect; inactive = no such curve, though single readings can be large or run the other way; tested in mouse RAW 264.7 cells. This excerpt belongs to a sample that is enriched for actives.

Assay: qHTS for Inhibitors of Cell Surface uPA Generation; also: nearly all actives have a fitted effect of over 55% in size
Details: cell surface uPA generation assay; series mostly up to 38.3 µM; activity change, negative = inhibition: at the top concentration
Outline: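 Using RAW 264.7 macrophages, the screen measures whether compounds keep cellular ATP up by preventing uPA-driven LF translocation. Treatment lasted 24 h at 37 C, with a final top concentration of 38.3 uM, and luminescence was the readout.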
% is scaled to controls: 0 for no effect and ±100 for the full control effect; potency is read from the fitted curve at half-maximal effect.

Activity change, negative = inhibition, inactive:
COCC(=O)N(C)[C@H]1C[C@H]2c3cc(Oc4ccccc4C)ccc3CCN2C(=O)[C@H]1[C@H](C)O -8.04%
CC(=O)OC1CCC2C3CCC4=C(CC(F)C(=O)C4)C3CCC12C (stereo unspecified) -1.93%
Oc1ccc(Br)cc1C=Nc1ccc2[nH]ncc2c1 -8.16%
Oc1ccc(/C=N/Nc2ccc(C(F)(F)F)cn2)cc1O -7.76%
C[C@@H]1ON(C)[C@H]2C[C@H]3c4cc(N5CCN(C)CC5)ccc4CCN3C(=O)[C@@H]12 10.6%
COc1ccc(CNc2ncnc3ccccc23)cc1 2.13%
COc1ccc(CNC(=O)C2CCCC2)cc1 0.576%
OCCCNc1nc(-c2ccccc2)c2cc(Cl)ccc2n1 -2.2%
NS(=O)(=O)c1cccnc1Nc1cccc(Cl)c1 5.06%
NC1=NOC(=O)C1C1CCCCC1 (stereo unspecified) 2.75%
CCCCN(C(=O)CSCc1ccc(C)cc1)c1c(N)n(Cc2ccccc2)c(=O)[nH]c1=O -5.42%
Nc1ccc2c(c1)C(=Cc1cccnc1)c1ccccc1-2 -4.54%
COn1c(-c2ccc(Cl)cc2Cl)nc2ncccc21 -0.408%
O=C1c2ccccc2C(=O)N1Cc1cc(-c2ccccc2Cl)no1 -7.69%
CN(O)C(=S)c1ccccc1 -5.86%
CCc1c(Nc2ccccc2C)nc(N)[nH]c1=O 0.701%
CCN(CC)S(=O)(=O)c1cccc(NC(=O)c2ccc(S(=O)(=O)N3CCCC3)cc2)c1 2.72%
COc1ccc(-c2nnc(-c3ccc4ccccc4c3)o2)cc1 3.79%
COc1ccc(-c2cn3cccnc3n2)cc1 -8.17%
COc1ccc(/C=C/C(=O)OCC(=O)N2CCN(S(=O)(=O)c3ccc(C)cc3C)CC2)cc1OC -25.9%
COc1cc(C(=O)CCc2ccc3c(c2)OCO3)cc(OC)c1OC 1.46%
S=C(Nc1ccccc1)Nc1ccc2ccccc2c1 0.245%
Cc1ccn2cc(C(=O)NC3CCN(Cc4ccccc4)CC3)nc2c1 4.62%
CCN(CC)S(=O)(=O)c1ccc(-c2cn3ccc(C)cc3n2)cc1 -29.7%
O=c1ccn([C@@H]2O[C@H](CNS(=O)(=O)c3cc4ccccc4s3)[C@@H](O)[C@H]2O)c(=O)[nH]1 5.53%
O=C(NN=Cc1ccccc1)c1ccccc1 -9.51%
CC(=O)N1CCc2ccc(N)cc21 3.65%
COc1ccc2c(c1)c(=Cc1ccc(N(C)C)cc1)c1cc(-c3ccccc3)[n+](C)n12 -7.82%
O=[N+]([O-])c1cc2ccccc2nc1-c1ccccc1 -3.87%
COc1ccc2c(C(=O)c3ccc(C)cc3)n(CCC(N)=O)[n+]([O-])c2c1 -0.295%
COc1ccc(C(=O)CC(=O)C(=O)Nc2cc([N+](=O)[O-])ccc2OC)cc1 -10.5%
CC/C(=C(/c1ccccc1)c1ccc(OCC[N+](C)(C)C)cc1)c1ccccc1 -1.1%
Cc1c(NS(=O)(=O)c2cccc(C(=O)Nc3ccc(SC(F)F)cc3)c2)c(=O)n(-c2ccccc2)n1C -10.2%
OCCN1CCN(CCO)C1=S -0.396%
COc1cccc(C=CC(=O)C=CC=Cc2ccccc2)c1 -6.72%
COC(=O)C(C)Oc1ccc2c(c1)O/C(=C\c1cccc(Br)c1)C2=O (stereo unspecified) 13.6%
COc1ccc2c(c1)O/C(=C\c1ccccc1O)C2=O -5.64%
CCC1([N+](=O)[O-])COC(c2ccc(C(C)C)cc2)OC1 (stereo unspecified) -8.09%
N#CC1=C(N)Oc2cc(N)ccc2C1c1ccccc1 (stereo unspecified) -9.22%
OC(CNCc1ccc2c(c1)OCO2)COc1ccccc1 (stereo unspecified) 2.79%
Cc1ccc(OCC(=O)OC(C)CN(C)Cc2ccccc2)cc1 (stereo unspecified) -3.72%
O=c1nc(NO)ccn1C1CCCO1 (stereo unspecified) 3.28%
CN(C)CCNC(=O)c1ccc(Cl)c2cc3ccccc3nc12 -9.97%
Cc1ccc(S(=O)(=O)n2oc(=O)c(C3CCCCC3)c2N)cc1 -4.82%
COC(=O)C1=CN(Cc2ccc(OC)c(OC)c2)C=C(C(=O)OC)C1c1cccs1 -8.06%
CCc1ccc(OCC2c3cc(OC)c(OC)cc3CCN2C(C)=O)cc1 (stereo unspecified) 9.64%
COc1ccc(S(=O)(=O)N2CCc3ccccc32)cc1C(=O)Nc1cc(S(C)(=O)=O)ccc1Cl -10.3%
O=C1/C(=C\c2ccc([N+](=O)[O-])cc2)CS(=O)(=O)C/C1=C/c1ccc([N+](=O)[O-])cc1 -3.6%
CCOC(=O)c1c(C)[nH]c(C)c1S(=O)(=O)N(C)CC(=O)Nc1ccccc1C 15.1%
CCOC(=O)c1ccccc1OC(=O)Oc1ccccc1C(=O)OCC -9.61%
CC(=O)Oc1ccc(OC(C)=O)c2c1C1C=CC2CC1 -6.74%
C[C@H](O)[C@@H]1C(=O)N2CCc3ccc(N4CCOCC4)cc3[C@@H]2C[C@@H]1N(C)C(=O)C(C)(C)C 17.9%
CC(NC(=O)c1ccccc1)C(=O)OCC(=O)Nc1cccc(S(=O)(=O)N2CCCC2)c1 (stereo unspecified) 9.64%
O=C(NNC(=O)c1ccccc1O)c1ccccc1O -13.1%

Potency, active:
COc1cc(/C=C2\Oc3ccc(C#Cc4ccc(O)cc4)cc3C2=O)cc(OC)c1 4.47 µM
COc1cc(/C=N\NC(=O)c2nonc2N)c(OC)cc1Br 7.94 µM
O=C(NCCCn1ccnc1)c1cc(-c2ccccc2)on1 5.62 µM
COc1ccc(-c2ccc(OC(=O)NC3CCS(=O)(=O)C3)cc2)cc1 (stereo unspecified) 10 µM
COc1cccc(/C=C/C(=O)Nc2ccc3c(c2)OCCO3)c1 2.82 µM
COc1ccc(CNc2nc(NCc3ccc(OC)cc3)c3ncn(C4CCCC4)c3n2)cc1 1.41 µM
Cc1ccc2nc(-c3ccc(Br)cc3)cn2c1 2.82 µM
CCCCCOc1ccc(CSC2=NCCN2)cc1[N+](=O)[O-] 10 µM
Cc1c(/C=N\NC(=O)c2cc3ccccc3o2)c2ccccc2n1C 3.55 µM
Cc1ccc2c(c1)C1CN(C)CCC1N2S(=O)(=O)c1ccc(Oc2ccc([N+](=O)[O-])cc2)cc1 (stereo unspecified) 8.91 µM
OCCCNc1nccc(-c2cc(Nc3cccc(Cl)c3)ncn2)n1 1.58 µM
CN(Cc1ccccc1)CC(O)COc1ccc(CNCc2cc3ccccc3s2)cc1 (stereo unspecified) 10 µM
